Screening results deposited in PubChem by The Scripps Research Institute Molecular Screening Center.
GPR151 activ – human GPR151 activation; Q8TDV0; PathHunter beta-arrestin GPR151 cells, luminescence; activation, % at 11.2 µM; 1% of 650,000 active; in the data active = activation above about 4.9%
FBW7 activator – activators of human E3 ligase FBW7; Q969H0; AlphaScreen FBW7–phospho-cyclin E peptide binding, activator screen; normalized activity (activation), % at 26.1 µM; 0.13% of 650,000 active; AID 1259310; in the data active = normalized activity above about 1.9%;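 also: purified mutant Fbw7 with reduced substrate affinity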
TEAD-YAP inh – TEAD-YAP interaction inhibition | inhibition, % at 9.12 µM | HEK-TIYL cells, TEAD-Gal4/YAP UAS-luciferase luminescence | 1.4% of 640,000 active; in the data active = inhibition above about 32%
MITF inh – blocks human microphthalmia-associated transcription factor. 0.91% of 650,000 active. inhibition, % at 2.6 µM. AID 1259374. AlphaScreen MITF homodimerization, bead proximity signal. O75030; in the data active = inhibition above about 50%
Target sequence (O75030 whole entry, looked up): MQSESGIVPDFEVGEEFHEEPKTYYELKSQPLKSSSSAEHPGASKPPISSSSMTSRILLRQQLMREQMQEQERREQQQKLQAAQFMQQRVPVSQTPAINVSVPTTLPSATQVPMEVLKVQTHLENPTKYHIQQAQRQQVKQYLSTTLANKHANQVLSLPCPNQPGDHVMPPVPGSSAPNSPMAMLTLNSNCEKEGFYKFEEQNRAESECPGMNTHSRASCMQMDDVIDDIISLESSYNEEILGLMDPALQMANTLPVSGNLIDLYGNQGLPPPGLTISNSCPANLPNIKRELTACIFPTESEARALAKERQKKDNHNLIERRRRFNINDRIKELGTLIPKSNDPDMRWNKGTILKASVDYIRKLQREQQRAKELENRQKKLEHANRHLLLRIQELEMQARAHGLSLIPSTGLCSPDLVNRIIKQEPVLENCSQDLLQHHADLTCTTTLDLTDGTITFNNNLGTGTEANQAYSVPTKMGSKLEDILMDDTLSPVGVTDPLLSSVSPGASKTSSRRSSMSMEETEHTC
Large screens that a line does not name were inactive. This is a sample that favours compounds with a hit; in the whole collection about 3.4% have one here.

Cc1ccc(C)n1-c1ccc(Br)cc1C(=O)O	MITF inh 82
CCCC(=O)NC(c1ccc(OC)cc1)c1ccc2cccnc2c1O (configuration not stated)	TEAD-YAP inh 72.2
CCOc1ccc(-n2c(-c3ccc(OC)cc3)c[n+]3c2CCCCC3)cc1	TEAD-YAP inh 85
O=C(Nc1ccc(-c2ccc(NC(=O)c3ccc(Cl)cc3)cc2)cc1)c1ccc(Cl)cc1	FBW7 activator 39
c1ccc2c(c1)Cn1nc(-c3c[nH]c4ccccc34)nc1-2	TEAD-YAP inh 77
CCOC(=O)C1=C(C)NC(=O)NC1c1ccc(O)cc1 (configuration not stated)	none
Cc1oc2cc(OCC(=O)C3CCOC(C)(C)C3)ccc2c(=O)c1Oc1ccccc1 (configuration not stated)	none
CCOc1ccc(NC(=O)c2ccc(O)cc2)cc1	TEAD-YAP inh 64
C=CCn1c(SCc2c(C)noc2C)nc2scc(C3CC3)c2c1=O	TEAD-YAP inh 50
CCC(=O)NNC(=O)C(C)Oc1ccc(Cl)cc1Cl (configuration not stated)	none
CC(C)CC(=O)Nc1nccs1	none
COc1ccc(-c2nc(-c3ccccc3)no2)cc1	TEAD-YAP inh 53
C=CCn1c(C)cc(C2=NNC(=NC3CC3)SC2)c1C	TEAD-YAP inh 95.3
CCOC(=O)C1CCN(S(=O)(=O)c2ccc(CC)cc2)CC1	none
CC(C)n1cnc2c(Nc3ccccc3)nc(-c3cccc(N)c3)nc21	none
Cc1ccnc(NC(=O)c2ccccc2Cl)c1	TEAD-YAP inh 35
CCOc1ccc(NC(=O)C2C3C=CC(C3)C2C(=O)Nc2ccc(OCC)cc2)cc1 (configuration not stated)	none
CCOc1ccc(N(CC)S(=O)(=O)c2ccc3c(c2)oc(=O)n3C)cc1	TEAD-YAP inh 48
Cc1cc2cc(CCNS(=O)(=O)c3ccc([N+](=O)[O-])cc3)c(=O)[nH]c2cc1C	TEAD-YAP inh 45.1
CS(=O)(=O)Nc1ccc(-c2cnc3ncc4ccccc4c3c2)cc1	none
Fc1ccc(-c2cc(NC3CC3)nc(-c3ccccn3)n2)cc1	TEAD-YAP inh 90
O=C(Nc1ccc(F)c(F)c1)c1ccccc1I	none
c1ccc(-n2cccn2)c(Nc2ccnc(Nc3ccc(N4CCOCC4)cc3)c2)c1	TEAD-YAP inh 40
COc1cc(/C=N/NC(=O)c2cccc([N+](=O)[O-])c2)ccc1Oc1ccc([N+](=O)[O-])cn1	none
COc1ccc(C2=NN(C(=O)c3cc(OC)c(OC)c(OC)c3)C(c3ccccc3F)C2)cc1OC (configuration not stated)	TEAD-YAP inh 42
c1coc(CN2CCN(Cc3ccncc3)CC2)c1	none
O=C(Nc1cccs1)N1CCC(Cn2cnc3ccccc32)CC1	none
CN(C)c1ccc(/C=C(\C#N)c2nn(-c3ccccc3)c(N)c2C#N)cc1[N+](=O)[O-]	none
COc1ccccc1-n1cnc(N)c1C(=O)c1ccccc1	TEAD-YAP inh 53.3
O=C1c2cccc([N+](=O)[O-])c2C(=O)N1c1ccc2c(c1)oc1ccccc12	none
Oc1c(C(Nc2ccccn2)c2ccc3c(c2)OCO3)ccc2cccnc12 (configuration not stated)	TEAD-YAP inh 86.6
CCOC(=O)c1c(C)oc2ccc(NS(=O)(=O)c3ccc(OCC)cc3)cc12	TEAD-YAP inh 54
COC(=O)c1ccc(C)c(NS(=O)(=O)c2ccc(Cl)cc2)c1	TEAD-YAP inh 54
O=C(Nc1ccc(-c2nc3ccccc3[nH]2)cc1)c1ccc(=O)n(Cc2ccccc2)n1	TEAD-YAP inh 34
O=C(Cc1ccc(Br)cc1)N1CCC(c2nc3ccncc3c(=O)[nH]2)C1 (configuration not stated)	FBW7 activator 2.3
CC(Oc1ccccc1)C(=O)Nc1nnc(S(=O)(=O)N(C)Cc2ccccc2)s1 (configuration not stated)	none
O=C(N1CCN(c2ccccc2F)CC1)N1c2ccccc2Sc2ccccc21	TEAD-YAP inh 64
COc1cc2nc(CN3CCN(Cc4ccc5c(c4)OCO5)CC3)[nH]c(=O)c2cc1OC	none
CC(C)(CO)CN1C(=O)CCC1CCNCc1ccc(F)cc1 (configuration not stated)	none
NC(=O)c1ccccc1Nc1cc(Nc2ccc(-n3cnc(N4CCOCC4)n3)cc2)ncc1C(F)F	TEAD-YAP inh 41.7
COc1ccc(N(CC(=O)NCCSc2ccccc2)S(C)(=O)=O)cc1Cl	none
Oc1ccc(Cl)cc1CNc1nc2ccccc2[nH]1	none
O=C(Nc1ccc(N2CCCCC2)cc1)c1ccccc1F	TEAD-YAP inh 70
CCN(CC)c1cc(-c2ccccc2)nc(-c2ccccn2)n1	TEAD-YAP inh 47
CS(=O)(=O)Nc1ccc(-c2cnc3cccc(Nc4cncnc4)c3c2)cc1	none
Cc1cc(C(=O)COC(=O)c2ccccc2O)c(C)n1Cc1cccs1	TEAD-YAP inh 89
CCCCN(C)c1nnc(NC(=O)Nc2ccccc2OC)s1	none
Nn1c2ccccc2n2cc(-c3ccc(Cl)cc3)nc12	TEAD-YAP inh 56.3
Cn1c(=O)c2c(ncn2CC(=O)Nc2ccccc2)n(C)c1=O	none
COc1cccc(-c2cnc3ccc(NC4CCOCC4)nn23)c1	TEAD-YAP inh 57
CC(c1ccccc1)C1CC(=O)N(c2ccc(Cl)cc2)C1=O (configuration not stated)	none
Cc1cc(C)nc(-n2nc(C)c(Sc3ccc(F)cc3)c2N)n1	none
COc1ccc(-c2ccc(=O)n(CC(=O)Nc3ccc(Cl)c(C(F)(F)F)c3)n2)cc1	none
COC(=O)c1ccc2c(c1)S(=O)(=O)NC(=NCc1ccco1)S2	none
CCOC(=O)CNC(=O)c1c(-c2ccccc2)noc1C	none
CN(C)CCNc1ccn2ncc(-c3ccc4c(c3)OCO4)c2n1	FBW7 activator 2.0
COc1ccc(-c2csc(NC(=O)c3ccc(C)cc3)c2C(=O)O)cc1	TEAD-YAP inh 47
Clc1cccc(Nc2nc3nonc3nc2N2CCOCC2)c1	TEAD-YAP inh 57
COCCNC(=O)Cn1ncc2c1-c1cc(C)ccc1OC2	none
CS(=O)(=O)N1CCN=C1SCc1cccc(Cl)c1	none
COc1ccc(N2C(=O)NC(=O)/C(=C/c3ccc(I)o3)C2=O)cc1	MITF inh 69
CCCNc1ncnc2c1nc(N1CCN(Cc3ccc4c(c3)OCO4)CC1)n2C(C)C	none
COC(=O)C1C(=O)NC(SCC(=O)Nc2c(C)cc(C)cc2C)=C(C#N)C1c1ccccc1Cl (configuration not stated)	none
COc1cc(C(=O)N/N=C/c2ccc(Br)s2)cc(OC)c1OC	TEAD-YAP inh 59
O=C(Cn1c(=O)oc2ccccc21)Nc1ccnc2ccccc12	TEAD-YAP inh 32
COc1cc(/C=C2\SC(N3CCCC(C)C3)=NC2=O)ccc1O (configuration not stated)	TEAD-YAP inh 56
COc1ccc(-c2cc(C(=O)NCc3ccc(Cl)cc3)c3ccccc3n2)cc1	none
O=C(CNCc1ccccc1)Nc1ccc(C(=O)N2CCCC2)cc1	TEAD-YAP inh 44
CCc1ccc(NC(=O)CCNS(=O)(=O)c2ccc3c(c2)oc(=O)n3C)cc1	none
Cc1ccc(-n2c(-c3ccc(Cl)cc3)c[n+]3c2CCC3)cc1	TEAD-YAP inh 64
NC(CO)C(=O)NNCc1ccc(O)c(O)c1O (configuration not stated)	MITF inh 88.2
